# Measurements reported in the supplement of paper PMC8728848.
# Shown is part of a subset that was picked to be rich in the strongest signals.
# Legend:
# Assay in all cases: glycan array binding signal (z-score within array); higher = stronger binding
# Conditions in all cases: glycan notation: IUPAC condensed, linker removed
# [1] = molecular target: Fuc(a1-2)Gal(b1-3)GalNAc(a1-3)[Fuc(a1-2)]Gal(b1-4)GlcNAc
# In short: (§1)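 Arrays were curated from the Consortium for Functional Glycomics database, 3228 in total, and kept only where the protein sequence was available. Binding is expressed as a within-array Z-score. This score was averaged across arrays of the same protein sequence at different concentrations or buffers and across linkers, and negative values can be read as non-binding.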
# [2] = molecular target: Fuc(a1-2)Gal(b1-3)GalNAc(b1-4)[Neu5Ac(a2-3)]Gal(b1-4)Glc
# In short: as §1
# [3] = molecular target: Fuc(a1-2)Gal(b1-3)GlcNAc(b1-3)[Gal(b1-4)GlcNAc(b1-6)]Gal(b1-4)Glc
# In short: as §1
# [4] = molecular target: Fuc(a1-2)Gal(b1-3)[Fuc(a1-4)]GlcNAc(b1-3)[Fuc(a1-3)[Gal(b1-4)]GlcNAc(b1-6)]Gal(b1-4)Glc
# In short: as §1
# [5] = molecular target: Fuc(a1-2)Gal(b1-4)GlcNAc(b1-2)[Fuc(a1-2)Gal(b1-4)GlcNAc(b1-4)]Man(a1-3)[Fuc(a1-2)Gal(b1-4)GlcNAc(b1-2)Man(a1-6)]Man(b1-4)GlcNAc(b1-4)GlcNAc
# In short: as §1
# [6] = molecular target: Fuc(a1-2)[Gal(a1-3)]Gal(b1-3)GlcNAc
# In short: as §1
# [7] = molecular target: Fuc(a1-2)[Gal(a1-3)]Gal(b1-4)Glc
# In short: as §1
# [8] = molecular target: Fuc(a1-2)[Gal(a1-4)]Gal(b1-4)GlcNAc
# In short: as §1
# [9] = molecular target: Fuc(a1-2)[GalNAc(a1-3)]Gal(b1-4)Glc
# In short: as §1
# [10] = molecular target: Fuc(a1-2)[GalNAc(a1-3)]Gal(b1-4)GlcNAc
# In short: as §1
# [11] = molecular target: Fuc(a1-2)[GalNAc(a1-3)]Gal(b1-4)GlcNAc(b1-2)Man(a1-3)[Fuc(a1-2)[GalNAc(a1-3)]Gal(b1-4)GlcNAc(b1-2)Man(a1-6)]Man(b1-4)GlcNAc(b1-4)GlcNAc
# In short: as §1
# [12] = molecular target: Fuc(a1-3)[Gal(b1-4)]GlcNAc(b1-4)Gal(b1-4)[Fuc(a1-3)]GlcNAc(b1-4)Gal(b1-4)[Fuc(a1-3)]GlcNAc
# In short: as §1
# Fuc(a1-4)GlcNAc = molecular target: Fuc(a1-4)GlcNAc
# In short: as §1
# Gal(a1-3)Gal(b1-4)Glc = molecular target: Gal(a1-3)Gal(b1-4)Glc
# In short: as §1
# [13] = molecular target: Gal(a1-4)Gal(b1-4)GlcNAc(b1-2)Man(a1-3)[Gal(a1-4)Gal(b1-4)GlcNAc(b1-2)Man(a1-6)]Man(b1-4)GlcNAc(b1-4)GlcNAc
# In short: as §1
# Gal(b1-3)GlcNAc = molecular target: Gal(b1-3)GlcNAc
# In short: as §1
# [14] = molecular target: Gal(b1-3)GlcNAc(b1-2)Man(a1-3)[Gal(b1-3)GlcNAc(b1-2)Man(a1-6)]Man(b1-4)GlcNAc(b1-4)GlcNAc
# In short: as §1
# [15] = molecular target: Gal(b1-3)GlcNAc(b1-2)Man(a1-3)[Gal(b1-3)GlcNAc(b1-2)Man(a1-6)]Man(b1-4)GlcNAc(b1-4)[Fuc(a1-6)]GlcNAc
# In short: as §1
# [16] = molecular target: Gal(b1-3)[Fuc(a1-4)]GlcNAc(b1-2)Man(a1-3)[Gal(b1-3)[Fuc(a1-4)]GlcNAc(b1-2)Man(a1-6)]Man(b1-4)GlcNAc(b1-4)GlcNAc
# In short: as §1
# [17] = molecular target: Gal(b1-3)[Fuc(a1-4)]GlcNAc(b1-2)Man(a1-3)[Gal(b1-3)[Fuc(a1-4)]GlcNAc(b1-2)Man(a1-6)]Man(b1-4)GlcNAc(b1-4)[Fuc(a1-6)]GlcNAc
# In short: as §1
# [18] = molecular target: Gal(b1-3)[Neu5Ac(a2-6)]GalNAc
# In short: as §1
# [19] = molecular target: Gal(b1-3)[Neu5Ac(a2-6)]GlcNAc(b1-6)Gal(b1-4)Glc
# In short: as §1
# [20] = molecular target: Gal(b1-4)GlcNAc(b1-2)Man(a1-3)[Gal(b1-4)GlcNAc(b1-2)Man(a1-6)]Man(b1-4)GlcNAc(b1-4)[Fuc(a1-6)]GlcNAc
# In short: as §1
# [21] = molecular target: Gal(b1-4)GlcNAc(b1-2)Man(a1-3)[GlcNAc(b1-2)Man(a1-6)]Man(b1-4)GlcNAc(b1-4)GlcNAc
# In short: as §1
# [22] = molecular target: Gal(b1-4)GlcNAc(b1-6)Gal(b1-4)GlcNAc
# In short: as §1
# [23] = molecular target: Gal3S(b1-3)[Fuc(a1-4)]GlcNAc
# In short: as §1
# Gal3S(b1-4)Glc6S = molecular target: Gal3S(b1-4)Glc6S
# In short: as §1
# Gal3S(b1-4)GlcNAc6S = molecular target: Gal3S(b1-4)GlcNAc6S
# In short: as §1
# Gal3S6S(b1-4)GlcNAc6S = molecular target: Gal3S6S(b1-4)GlcNAc6S
# In short: as §1
# Gal6S(b1-3)GlcNAc6S = molecular target: Gal6S(b1-3)GlcNAc6S
# In short: as §1
# Gal6S(b1-4)GlcNAc6S = molecular target: Gal6S(b1-4)GlcNAc6S
# In short: as §1
# GalNAc(b1-6)GalNAc = molecular target: GalNAc(b1-6)GalNAc
# In short: as §1
# Glc(b1-6)Glc = molecular target: Glc(b1-6)Glc
# In short: as §1
# GlcA(b1-3)GlcNAc = molecular target: GlcA(b1-3)GlcNAc
# In short: as §1
# [24] = molecular target: GlcNAc(a1-4)Gal(b1-4)GlcNAc(b1-3)Gal(b1-4)[Fuc(a1-3)]GlcNAc(b1-3)Gal(b1-4)[Fuc(a1-3)]GlcNAc
# In short: as §1
# [25] = molecular target: GlcNAc(b1-2)Man(a1-3)[GlcNAc(b1-4)][GlcNAc(b1-2)Man(a1-6)]Man(b1-4)GlcNAc(b1-4)GlcNAc
# In short: as §1
# [26] = molecular target: GlcNAc(b1-2)[GlcNAc(b1-4)]Man(a1-3)[GlcNAc(b1-4)][GlcNAc(b1-2)Man(a1-6)]Man(b1-4)GlcNAc(b1-4)GlcNAc
# In short: as §1
# [27] = molecular target: Neu5Ac(a2-3)Gal(b1-3)GalNAc(b1-3)Gal(a1-4)Gal(b1-4)Glc
# In short: as §1
# [28] = molecular target: Neu5Ac(a2-3)Gal(b1-3)GlcNAc(b1-3)Gal(b1-3)GlcNAc
# In short: as §1
# [29] = molecular target: Neu5Ac(a2-3)Gal(b1-3)[Fuc(a1-4)]GlcNAc(b1-3)Gal(b1-3)[Fuc(a1-4)]GlcNAc
# In short: as §1
# [30] = molecular target: Neu5Ac(a2-3)Gal(b1-4)GlcNAc(b1-3)Gal(b1-3)GlcNAc
# In short: as §1
# [31] = molecular target: Neu5Ac(a2-3)Gal(b1-4)GlcNAc(b1-6)[Neu5Ac(a2-3)Gal(b1-3)]GalNAc
# In short: as §1
# [32] = molecular target: Neu5Ac(a2-3)Gal(b1-4)[Fuc(a1-3)]GlcNAc(b1-3)GalNAc
# In short: as §1
# [33] = molecular target: Neu5Ac(a2-3)Gal(b1-4)[Fuc(a1-3)]GlcNAc(b1-6)[Gal(b1-3)]GalNAc
# In short: as §1
# [34] = molecular target: Neu5Ac(a2-3)[GalNAc(b1-4)]Gal(b1-4)GlcNAc(b1-3)GalNAc
# In short: as §1
# [35] = molecular target: Neu5Ac(a2-6)Gal(b1-4)GlcNAc(b1-2)Man(a1-3)[GlcNAc(b1-2)Man(b1-4)GlcNAc(b1-2)Man(a1-6)]Man(b1-4)GlcNAc(b1-4)GlcNAc
# In short: as §1
# [36] = molecular target: Neu5Ac(a2-6)Gal(b1-4)GlcNAc(b1-2)Man(a1-3)[Man(a1-6)]Man(b1-4)GlcNAc(b1-4)GlcNAc
# In short: as §1
# [37] = molecular target: Neu5Ac(a2-6)Gal(b1-4)GlcNAc(b1-3)Gal(b1-4)GlcNAc(b1-3)Gal(b1-4)GlcNAc
# In short: as §1
# [38] = molecular target: Neu5Ac(a2-6)Gal(b1-4)GlcNAc(b1-3)Gal(b1-4)[Fuc(a1-3)]GlcNAc(b1-3)Gal(b1-4)[Fuc(a1-3)]GlcNAc
# In short: as §1
# [39] = molecular target: Neu5Ac(a2-8)Neu5Ac(a2-3)[Gal(b1-3)GalNAc(b1-4)]Gal(b1-4)Glc
# In short: as §1
binder,measurement,setting,value
"rPitB (Streptococcus pneumoniae), A0A0I7U739 (protein) MSEIEIINAKKIYHDVPVIENLNITIPKGSLFTLLGASGCGKTTLLRMIAGFNSIKDGEFYFDDTKINNMEPSKRNIGLVFQNYAIFPHLTVRDNVAFGLMQKKVPKEELIQQTNKYLELMQIAQYAD",glycan array binding signal (z-score),[1],-0.708
same,glycan array binding signal (z-score),[2],-0.128
same,glycan array binding signal (z-score),[3],-0.397
same,glycan array binding signal (z-score),[4],0.227
same,glycan array binding signal (z-score),[5],0.316
same,glycan array binding signal (z-score),[6],-0.113
same,glycan array binding signal (z-score),[7],1.11
same,glycan array binding signal (z-score),[8],-0.108
same,glycan array binding signal (z-score),[9],-0.271
same,glycan array binding signal (z-score),[10],-0.509
same,glycan array binding signal (z-score),[11],0.481
same,glycan array binding signal (z-score),[12],3.03
same,glycan array binding signal (z-score),Fuc(a1-4)GlcNAc,-0.579
same,glycan array binding signal (z-score),Gal(a1-3)Gal(b1-4)Glc,-0.617
same,glycan array binding signal (z-score),[13],1.43
same,glycan array binding signal (z-score),Gal(b1-3)GlcNAc,-0.704
same,glycan array binding signal (z-score),[14],0.944
same,glycan array binding signal (z-score),[15],0.638
same,glycan array binding signal (z-score),[16],3.68
same,glycan array binding signal (z-score),[17],2.09
same,glycan array binding signal (z-score),[18],0.092
same,glycan array binding signal (z-score),[19],-0.142
same,glycan array binding signal (z-score),[20],0.8
same,glycan array binding signal (z-score),[21],-0.568
same,glycan array binding signal (z-score),[22],-0.596
same,glycan array binding signal (z-score),[23],-0.575
same,glycan array binding signal (z-score),Gal3S(b1-4)Glc6S,0.112
same,glycan array binding signal (z-score),Gal3S(b1-4)GlcNAc6S,0.471
same,glycan array binding signal (z-score),Gal3S6S(b1-4)GlcNAc6S,-0.233
same,glycan array binding signal (z-score),Gal6S(b1-3)GlcNAc6S,0.052
same,glycan array binding signal (z-score),Gal6S(b1-4)GlcNAc6S,0.24
same,glycan array binding signal (z-score),GalNAc(b1-6)GalNAc,-0.608
same,glycan array binding signal (z-score),Glc(b1-6)Glc,-0.176
same,glycan array binding signal (z-score),GlcA(b1-3)GlcNAc,5.72
same,glycan array binding signal (z-score),[24],3.89
same,glycan array binding signal (z-score),[25],-0.914
same,glycan array binding signal (z-score),[26],-1.01
same,glycan array binding signal (z-score),[27],-0.604
same,glycan array binding signal (z-score),[28],-0.301
same,glycan array binding signal (z-score),[29],2.33
same,glycan array binding signal (z-score),[30],-0.394
same,glycan array binding signal (z-score),[31],0.027
same,glycan array binding signal (z-score),[32],4.13
same,glycan array binding signal (z-score),[33],2.86
same,glycan array binding signal (z-score),[34],-0.463
same,glycan array binding signal (z-score),[35],-0.255
same,glycan array binding signal (z-score),[36],0.505
same,glycan array binding signal (z-score),[37],0.323
same,glycan array binding signal (z-score),[38],0.032
same,glycan array binding signal (z-score),[39],-0.053
